In all, about 5,500 compounds went through this assay and about 2,000 (36%) were called active. Inconclusive results (about 18%) are left out. No stated cut-off is given here; in the data, active means normalized growth mostly below about 0.91 (no sharp cut-off); inconclusive means no clear call, values can overlap the other calls; inactive means mostly above about 0.92. The list shows a part of the results.
Assay: chemical genetic growth profiling, strain panel (AID 1159580);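 further: tested at 20 µM; growth read once vehicle control cultures reached saturation at 30 °C; 1 = growth at the plate median or of vehicle wells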
Details: growth OD
[1] = S. cerevisiae deletion strains, locus YGR078C, strain PAC10, stronger effect = lower value
[2] = S. cerevisiae deletion strains, locus YMR263W, strain SAP30, stronger effect = lower value
[3] = S. cerevisiae deletion strains, locus YMR307W, strain GAS1, stronger effect = lower value
[4] = S. cerevisiae deletion strains, locus YNL322C, strain KRE1, stronger effect = lower value
[5] = S. cerevisiae deletion strains, locus YPL241C, strain CIN2, stronger effect = lower value
[6] = S. cerevisiae deletion strains, locus YDL101C, strain DUN1, stronger effect = lower value
[7] = S. cerevisiae deletion strains, locus YHR030C, strain SLT2, stronger effect = lower value

Measured: normalized growth

CCCc1c(-c2ccc(O)cc2)nn(-c2ccc(O)cc2)c1-c1ccc(O)cc1
inactive: S. cerevisiae deletion strains, locus YAL040C, strain CLN3, stronger effect = lower value 0.985 | S. cerevisiae deletion strains, locus YCL061C, strain MRC1 (second series), stronger effect = lower value 0.999 | S. cerevisiae deletion strains, locus YDR363W, strain ESC2, stronger effect = lower value 0.994 | S. cerevisiae deletion strains, locus YER002W, strain NOP16, stronger effect = lower value 1 | [1] 1 | [2] 0.995 | [3] 1.01 | S. cerevisiae deletion strains, locus YNL175C, strain NOP13, stronger effect = lower value 1.02 | S. cerevisiae deletion strains, locus YNL197C, strain WHI3, stronger effect = lower value 1.01 | S. cerevisiae deletion strains, locus YNL224C, strain SQS1, stronger effect = lower value 1 | [4] 0.988 | S. cerevisiae deletion strains, locus YOR083W, strain WHI5 (second series), stronger effect = lower value 0.948 | [5] 0.991

O=C1CCc2cccc3cccc1c23
inactive: S. cerevisiae deletion strains, locus YAL013W, strain DEP1, stronger effect = lower value 0.963 | S. cerevisiae deletion strains, locus YBR229C, strain ROT2, stronger effect = lower value 0.984 | [6] 0.932 | S. cerevisiae deletion strains, locus YDR150W, strain NUM1, stronger effect = lower value 0.966 | S. cerevisiae deletion strains, locus YEL061C, strain CIN8, stronger effect = lower value 0.954 | [1] 0.962 | [7] 0.769 | S. cerevisiae deletion strains, locus YHR087W, strain rtc3, stronger effect = lower value 1.01 | S. cerevisiae deletion strains, locus YJL187C, strain SWE1, stronger effect = lower value 0.981 | S. cerevisiae deletion strains, locus YJR043C, strain POL32, stronger effect = lower value 0.988 | S. cerevisiae deletion strains, locus YJR075W, strain HOC1, stronger effect = lower value 0.997 | S. cerevisiae deletion strains, locus YLR058C, strain SHM2 (second series), stronger effect = lower value 0.982 | S. cerevisiae deletion strains, locus YML094W, strain GIM5, stronger effect = lower value 0.921 | S. cerevisiae deletion strains, locus YMR219W, strain ESC1, stronger effect = lower value 0.988 | [2] 0.969 | [3] 1.03 | S. cerevisiae deletion strains, locus YNL153C, strain GIM3, stronger effect = lower value 0.934 | S. cerevisiae deletion strains, locus YNL298W, strain CLA4 (second series), stronger effect = lower value 0.906 | [4] 0.957 | S. cerevisiae deletion strains, locus YNR030W, strain Alg12, stronger effect = lower value 0.927 | S. cerevisiae deletion strains, locus YPL055C, strain LGE1, stronger effect = lower value 1 | [5] 0.933 | S. cerevisiae deletion strains, locus YPR135W, strain CTF4, stronger effect = lower value 0.713 | S. cerevisiae strains, strain wild type, stronger effect = lower value 0.949
active: S. cerevisiae deletion strains, locus YLR039C, strain RIC1, stronger effect = lower value 0.679 | S. cerevisiae deletion strains, locus YLR085C, strain ARP6, stronger effect = lower value 0.764 | S. cerevisiae deletion strains, locus YLR262C, strain YPT6, stronger effect = lower value 0.672

Cc1cccc(N=NC(C(=O)C(F)(F)F)=C(O)c2cccs2)c1
active: S. cerevisiae deletion strains, locus YLR113W, strain HOG1, stronger effect = lower value 0.713 | S. cerevisiae deletion strains, locus YPL256C, strain CLN2, stronger effect = lower value 0.777
inactive: S. cerevisiae deletion strains, locus YAR019C, strain CDC15, stronger effect = lower value 0.995 | S. cerevisiae deletion strains, locus YBL105C, strain PKC1, stronger effect = lower value 0.985 | S. cerevisiae deletion strains, locus YBR135W, strain CKS1, stronger effect = lower value 0.987 | S. cerevisiae deletion strains, locus YBR136W, strain MEC1, stronger effect = lower value 0.993 | S. cerevisiae deletion strains, locus YBR160W, strain CDC28, stronger effect = lower value 0.996 | S. cerevisiae deletion strains, locus YDL017W, strain CDC7, stronger effect = lower value 0.986 | S. cerevisiae deletion strains, locus YDL028C, strain MPS1, stronger effect = lower value 0.996 | [6] 0.988 | S. cerevisiae deletion strains, locus YDL108W, strain KIN28, stronger effect = lower value 0.984 | S. cerevisiae deletion strains, locus YDL132W, strain cdc53, stronger effect = lower value 0.978 | S. cerevisiae deletion strains, locus YDL214C, strain PRR2, stronger effect = lower value 0.975 | S. cerevisiae deletion strains, locus YDR052C, strain DBF4, stronger effect = lower value 0.99 | S. cerevisiae deletion strains, locus YDR054C, strain cdc34, stronger effect = lower value 0.976 | S. cerevisiae deletion strains, locus YDR226W, strain ADK1, stronger effect = lower value 0.992 | S. cerevisiae deletion strains, locus YDR477W, strain SNF1, stronger effect = lower value 0.975 | S. cerevisiae deletion strains, locus YER123W, strain YCK3, stronger effect = lower value 0.979 | S. cerevisiae deletion strains, locus YER133W, strain GLC7, stronger effect = lower value 0.975 | S. cerevisiae deletion strains, locus YFL009W, strain cdc4, stronger effect = lower value 0.988 | S. cerevisiae deletion strains, locus YFL029C, strain CAK1, stronger effect = lower value 0.993 | S. cerevisiae deletion strains, locus YFR003C, strain YPI1, stronger effect = lower value 0.99 | S. cerevisiae deletion strains, locus YFR019W, strain FAB1, stronger effect = lower value 0.992 | S. cerevisiae deletion strains, locus YFR028C, strain CDC14, stronger effect = lower value 0.983 | S. cerevisiae deletion strains, locus YGR040W, strain KSS1, stronger effect = lower value 0.974 | S. cerevisiae deletion strains, locus YGR052W, strain FMP48, stronger effect = lower value 0.927 | S. cerevisiae deletion strains, locus YGR092W, strain DBF2, stronger effect = lower value 0.946 | [7] 0.876 | S. cerevisiae deletion strains, locus YHR079C, strain IRE1, stronger effect = lower value 0.749 | S. cerevisiae deletion strains, locus YHR082C, strain KSP1, stronger effect = lower value 1.07 | S. cerevisiae deletion strains, locus YHR205W, strain SCH9, stronger effect = lower value 0.985 | S. cerevisiae deletion strains, locus YIL147C, strain SLN1, stronger effect = lower value 0.988 | S. cerevisiae deletion strains, locus YJL095W, strain BCK1, stronger effect = lower value 0.787 | S. cerevisiae deletion strains, locus YJL128C, strain PBS2, stronger effect = lower value 0.944 | S. cerevisiae deletion strains, locus YJL157C, strain FAR1, stronger effect = lower value 0.989 | S. cerevisiae deletion strains, locus YJR016C, strain ILV3, stronger effect = lower value 0.984 | S. cerevisiae deletion strains, locus YJR066W, strain TOR1 (second series), stronger effect = lower value 0.988 | S. cerevisiae deletion strains, locus YJR066W, strain TOR1, stronger effect = lower value 1.07 | S. cerevisiae deletion strains, locus YKL048C, strain ELM1, stronger effect = lower value 0.976 | S. cerevisiae deletion strains, locus YKL067W, strain YNK1, stronger effect = lower value 0.976 | S. cerevisiae deletion strains, locus YKL101W, strain HSL1, stronger effect = lower value 0.951 | S. cerevisiae deletion strains, locus YKL193C, strain SDS22, stronger effect = lower value 0.991 | S. cerevisiae deletion strains, locus YKL203C, strain TOR2, stronger effect = lower value 1.06 | S. cerevisiae deletion strains, locus YLR133W, strain CKI1, stronger effect = lower value 0.983 | S. cerevisiae deletion strains, locus YLR403W, strain SFP1, stronger effect = lower value 0.979 | S. cerevisiae deletion strains, locus YML070W, strain DAK1, stronger effect = lower value 0.973 | S. cerevisiae deletion strains, locus YMR001C, strain CDC5, stronger effect = lower value 0.979 | S. cerevisiae deletion strains, locus YMR205C, strain PFK2 (second series), stronger effect = lower value 0.984 | S. cerevisiae deletion strains, locus YMR277W, strain FCP1, stronger effect = lower value 0.989 | S. cerevisiae deletion strains, locus YNL006W, strain LST8, stronger effect = lower value 0.988 | S. cerevisiae deletion strains, locus YNL020C, strain ARK1, stronger effect = lower value 0.979 | S. cerevisiae deletion strains, locus YNL161W, strain CBK1, stronger effect = lower value 0.99 | S. cerevisiae deletion strains, locus YNL183C, strain NPR1, stronger effect = lower value 0.842 | S. cerevisiae deletion strains, locus YNL207W, strain RIO2, stronger effect = lower value 0.986 | S. cerevisiae deletion strains, locus YNL222W, strain SSU72, stronger effect = lower value 0.987 | S. cerevisiae deletion strains, locus YNL307C, strain MCK1 (second series), stronger effect = lower value 0.984 | S. cerevisiae deletion strains, locus YOL078W, strain AVO1, stronger effect = lower value 0.988 | S. cerevisiae deletion strains, locus YOL136C, strain PFK27, stronger effect = lower value 0.989 | S. cerevisiae deletion strains, locus YOR061W, strain CKA2, stronger effect = lower value 0.983 | S. cerevisiae deletion strains, locus YOR119C, strain RIO1, stronger effect = lower value 0.999 | S. cerevisiae deletion strains, locus YOR231W, strain MKK1, stronger effect = lower value 0.797 | S. cerevisiae deletion strains, locus YOR329C, strain SCD5, stronger effect = lower value 0.984 | S. cerevisiae deletion strains, locus YPL031C, strain PHO85, stronger effect = lower value 0.953 | S. cerevisiae deletion strains, locus YPL153C, strain RAD53, stronger effect = lower value 0.948 | S. cerevisiae deletion strains, locus YPL204W, strain HRR25, stronger effect = lower value 0.97 | S. cerevisiae deletion strains, locus YPL209C, strain IPL1, stronger effect = lower value 0.99 | S. cerevisiae deletion strains, locus YPR025C, strain CCL1, stronger effect = lower value 0.985 | S. cerevisiae deletion strains, locus YPR106W, strain ISR1, stronger effect = lower value 0.98 | S. cerevisiae deletion strains, locus YPR111W, strain DBF20, stronger effect = lower value 0.972 | S. cerevisiae deletion strains, strain NNK1, stronger effect = lower value 0.995 | S. cerevisiae deletion strains, strain TSCII, stronger effect = lower value 0.988

Source: PubChem BioAssay AID1159580 (chemical genetic matrix, 2015)
